13 molecules from PubChem BioAssay (NCI) can be followed below.

Each structure is given as a SMILES string. This is part of a sample that, as a whole, favours compounds with a hit. Of some 83,000 tested, about 20% had one in any assay.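 The test compound was applied at a single concentration to cells in 96-well plates for 48 hours, and percent growth was recorded.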 Calls of active or inactive are those of the source. Rule for the calls: active = growth percent below 10; inactive = the rest.

This assay deals with HT29 colon. Put plainly: NCI-60 one-dose screen, 48 h (100 = growth as untreated, 0 = no growth, -100 = all killed). To be noted: 10 µM unless noted.
For the molecule `COc1ccc(-n2c(SCC(=O)Nc3ccc(-c4nc5ccccc5[nH]4)cc3)nc3ccccc3c2=O)cc1`, the growth is -5.71% (active). As for `O=C(Oc1ccc2ccc(=O)oc2c1)c1ccc(Cl)cc1`, the growth was 115% (inactive).

On to `COc1ccc(C(=O)/C=C/c2ccc(OCc3ccc(Cl)cc3)c(OC)c2)cc1OC`, for which the growth was 63.7% (inactive). As for `O=C(N/N=C/c1cccs1)c1[nH]c2ccc(Br)cc2c1-c1ccccc1`, the growth is -23.3% (active). Then `Cc1cc2nc3c4cc(Cl)ccc4n(CC(=S)NCCN(C)C)c3nc2cc1C`, with -32% (active). For the molecule `COc1ccc([C@@H]2c3[nH]c4ccccc4c3CC3C(=O)N(C4CCN(Cc5c(F)cccc5F)CC4)CC(=O)N32)c(OC)c1` (stereo partly drawn), the growth was 44% [5.26 µM] (inactive). As for `Cc1cc(C(NC(=O)CCCCCNc2cccc3c2C(=O)N(C2CCC(=O)NC2=O)C3=O)c2cccnc2)c(O)c2ncccc12` (stereo not drawn), the growth is 20.5% (inactive).

In the case of `CC(=NNc1ncnc2ccccc12)c1ccc(S(C)(=O)=O)cc1`, the growth was 112% (inactive). Consider `Nc1nc(N)c2c(n1)NC(c1ccc(C(F)(F)F)cc1)CC(c1ccc(Nc3nc(NCCO)nc(Nc4ccc(Cl)cc4)n3)cc1)=N2` (stereo not drawn), for which the growth was -66.6% (active). Turning to `COc1ccc(/C=C2\SC(=Nc3cc(C)[nH]n3)NC2=O)cc1`, the growth was 107% (inactive). Then `Cn1ccnc1C(=O)/C=C/c1ccc(NC(=O)Nc2ccc(Cl)cc2)cc1`, with 93.6% (inactive); and `COC(=O)C1CN(S(=O)(=O)/N=C2\NC(=O)NC2=C(Cl)Cl)C1`, with 111% (inactive); and `Nc1nc(N)c2c(n1)NC(c1ccc(F)cc1)CC(c1ccc(Nc3nc(NCCO)nc(Nc4ccc(Cl)cc4)n3)cc1)=N2` (stereo not drawn), with -52.1% (active).
